# Measured values reported in PubChem BioAssay (NCATS).
# Results filed as inconclusive are left out. Calls of active or inactive are those of the source. The call rests on the fitted dose curve; in most records, active means well fitted cell-killing curve with a large enough effect; inconclusive means small, poorly fitted or top-dose-only effect, or effect the other way; inactive means no such curve, though single readings can be large or run the other way.
# Assay: Quantitative High-Throughput drug screen in 47 multiple myeloma cell lines against the NCATS MIPE library collection: UTMC2_PLB cell viability assay (AID 1919868); further: nearly all actives have a fitted effect of over 55% in size
# Details: CellTiter-Glo ATP luminescence, 48 h; viability (% of DMSO control): at 45.8 µM (top of the series)
# Method in brief: (§1)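 Plated at 500 cells per well, myeloma lines received MIPE 4.0 compounds by pin tool. Following 48 h culture at 37 °C, CellTiter-Glo luminescence gave viability relative to DMSO and media-only controls.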
# Potency means the concentration at half of the fitted maximal effect.
row,SMILES,Potency
1,CS(=O)c1ccc(-c2nc(-c3ccc(F)cc3)c(-c3ccncc3)[nH]2)cc1 (stereo unspecified),34 µM (active)
2,COc1ccc(Cc2nccc3cc(OC)c(OC)cc23)cc1OC,inactive
3,CC(C)C[C@H](CC(=O)O)C(=O)N[C@@H](Cc1c[nH]c2ccccc12)C(=O)N[C@@H](C)c1ccccc1,inactive
4,COc1cccc2c1CCCC2CCCN1CCN(C2CCCCC2)CC1 (stereo unspecified),16.6 µM (active)
5,NC[C@@H]1O[C@@H](O[C@H]2[C@@H](O)[C@H](O[C@@H]3[C@@H](O)[C@@H](N)C[C@H](N)[C@H]3O[C@H]3O[C@H](CN)[C@@H](O)[C@@H](O)[C@H]3N)O[C@H]2CO)[C@H](N)[C@@H](O)[C@@H]1O,inactive
6,CN(C[C@@H]1COCCO1)S(=O)(=O)Nc1ccc2ccc3ncc(-c4cnn(C)c4)cc3c(=O)c2c1,3.32 µM (active)
7,O=C(NC1CCOCC1)c1ccc(-c2cc(-c3cn[nH]c3-c3ccccn3)ccn2)cc1,inactive
8,CN(C)c1cc(NC(=O)CNC(C)(C)C)c(O)c2c1C[C@@H]1C[C@H]3[C@H](N(C)C)C(=O)C(C(N)=O)=C(O)[C@@]3(O)C(=O)C1=C2O,13.2 µM (active)
9,CC1(C)Cc2c(sc(NC(=S)NC(=O)c3ccccc3)c2C(=O)O)CO1,20.9 µM (active)
10,O=c1cc(-c2ccc(O)cc2)oc2cc(O)cc(O)c12,inactive

# Assay: Quantitative High-Throughput drug screen in 47 multiple myeloma cell lines against the NCATS MIPE library collection: PE2_PLB cell viability assay (AID 1919869); further: nearly all actives have a fitted effect of over 35% in size
# Details: PE2_PLB myeloma cells viability, ATP luminescence, 48 h; series mostly up to 45.8 µM
# Method in brief: as §1
row,SMILES,Potency
1,Nc1nc(F)nc2c1ncn2[C@@H]1O[C@H](COP(=O)(O)O)[C@@H](O)[C@H]1O,inactive
2,Cc1cccc(Nc2nc(-c3ccncc3)cs2)c1,23.5 µM (active)
3,CC(C)(C)NC(=O)Nc1cccc(Nc2ncc(F)c(NC(C)(C)CO)n2)c1,18.7 µM (active)
4,CS(=O)c1ccc(-c2nc(-c3ccc(F)cc3)c(-c3ccncc3)[nH]2)cc1 (stereo unspecified),30.3 µM (active)
5,CC(C)(C)Cn1c(N)nc2ccc(-c3[nH]c(C(C)(C)C)nc3-c3ccc(F)cc3)nc21,20.9 µM (active)
6,O=C1C[C@@H](c2ccc(O)cc2)Oc2cc(O)cc(O)c21,inactive
7,O=C(O)c1cc(O)c2c(c1)C(=O)c1cccc(O)c1C2=O,inactive
8,O=C(O)CCC1CCC(c2cc(F)ccc2F)(S(=O)(=O)c2ccc(Cl)cc2)CC1 (stereo unspecified),inactive
9,COc1ccc(Cc2ccc(NC(N)=O)cc2)cc1-c1cccc(Cl)c1,inactive
10,CC(C)C[C@H](CC(=O)O)C(=O)N[C@@H](Cc1c[nH]c2ccccc12)C(=O)N[C@@H](C)c1ccccc1,inactive
11,COc1ccc(C2CC(c3ccccc3)=NN2c2ccc(S(N)(=O)=O)cc2)cc1 (stereo unspecified),23.5 µM (active)
12,COc1cccc2c1CCCC2CCCN1CCN(C2CCCCC2)CC1 (stereo unspecified),23.5 µM (active)
13,CN[C@@H](C)C(=O)N[C@H]1CN(C(=O)CC(C)C)CC[C@H]2CC[C@@H](C(=O)NC(c3ccccc3)c3ccccc3)N2C1=O,9.35 µM (active)
14,O=C(OCC#CCSc1nnc(-c2cccc3ccccc23)o1)c1cc2ccccc2s1,inactive
15,CON=C(C(=O)N[C@@H]1C(=O)N2C(C(=O)OCOC(=O)C(C)(C)C)=C(C=Cc3scnc3C)CS[C@H]12)c1csc(N)n1,18.7 µM (active)
16,NC[C@@H]1O[C@@H](O[C@H]2[C@@H](O)[C@H](O[C@@H]3[C@@H](O)[C@@H](N)C[C@H](N)[C@H]3O[C@H]3O[C@H](CN)[C@@H](O)[C@@H](O)[C@H]3N)O[C@H]2CO)[C@H](N)[C@@H](O)[C@@H]1O,inactive
17,CN(C[C@@H]1COCCO1)S(=O)(=O)Nc1ccc2ccc3ncc(-c4cnn(C)c4)cc3c(=O)c2c1,1.48 µM (active)
18,O=C1Nc2ccc(Cl)cc2C(C#CC2CC2)(C(F)(F)F)O1 (stereo unspecified),23.5 µM (active)
19,CN1CCN(CCOc2cc(OC3CCOCC3)c3c(Nc4c(Cl)ccc5c4OCO5)ncnc3c2)CC1,23.5 µM (active)
20,O=C(NC1CCOCC1)c1ccc(-c2cc(-c3cn[nH]c3-c3ccccn3)ccn2)cc1,inactive
21,COCCCCC(=NOCCN)c1ccc(C(F)(F)F)cc1,18.7 µM (active)
22,CCC(CC)[C@H](NC(C)=O)[C@@H]1[C@H](O)[C@@H](C(=O)O)C[C@@H]1N=C(N)N,inactive
23,NC(=O)c1cccc(-c2cc(Nc3ccc(OC(F)(F)F)cc3)ncn2)c1,18.7 µM (active)
24,CN(C)c1cc(NC(=O)CNC(C)(C)C)c(O)c2c1C[C@@H]1C[C@H]3[C@H](N(C)C)C(=O)C(C(N)=O)=C(O)[C@@]3(O)C(=O)C1=C2O,inactive
25,COc1cccc(-c2cc(=O)c3ccccc3o2)c1N,4.18 µM (active)
26,O=c1cc(-c2ccc(O)cc2)oc2cc(O)cc(O)c12,20.9 µM (active)

# Assay: Quantitative High-Throughput drug screen in 47 multiple myeloma cell lines against the NCATS MIPE library collection: PCM6_Riken cell viability assay (AID 1919870); further: nearly all actives have a fitted effect of over 30% in size
# Details: CellTiter-Glo ATP, 48 h; series mostly up to 45.8 µM
# Method in brief: as §1
row,SMILES,Potency
1,Nc1nc(F)nc2c1ncn2[C@@H]1O[C@H](COP(=O)(O)O)[C@@H](O)[C@H]1O,inactive
2,Nc1ncnc2ccccc12,20.9 µM (active)
3,O=C1C[C@@H](c2ccc(O)cc2)Oc2cc(O)cc(O)c21,inactive
4,O=C(O)c1cc(O)c2c(c1)C(=O)c1cccc(O)c1C2=O,inactive
5,NC(=O)c1ccc2nc(-c3ccc(Oc4ccc(Cl)cc4)cc3)[nH]c2c1,inactive
6,O=C(O)CCC1CCC(c2cc(F)ccc2F)(S(=O)(=O)c2ccc(Cl)cc2)CC1 (stereo unspecified),13.2 µM (active)
7,CC(C)C[C@H](CC(=O)O)C(=O)N[C@@H](Cc1c[nH]c2ccccc12)C(=O)N[C@@H](C)c1ccccc1,inactive
8,COc1ccc(C2CC(c3ccccc3)=NN2c2ccc(S(N)(=O)=O)cc2)cc1 (stereo unspecified),26.4 µM (active)
9,COc1cccc2c1CCCC2CCCN1CCN(C2CCCCC2)CC1 (stereo unspecified),13.2 µM (active)
10,C=C1C(=O)OC(CCCCCCCC)C1C(=O)O (stereo unspecified),23.5 µM (active)
11,CON=C(C(=O)N[C@@H]1C(=O)N2C(C(=O)OCOC(=O)C(C)(C)C)=C(C=Cc3scnc3C)CS[C@H]12)c1csc(N)n1,20.9 µM (active)
12,NC[C@@H]1O[C@@H](O[C@H]2[C@@H](O)[C@H](O[C@@H]3[C@@H](O)[C@@H](N)C[C@H](N)[C@H]3O[C@H]3O[C@H](CN)[C@@H](O)[C@@H](O)[C@H]3N)O[C@H]2CO)[C@H](N)[C@@H](O)[C@@H]1O,inactive
13,CN(C[C@@H]1COCCO1)S(=O)(=O)Nc1ccc2ccc3ncc(-c4cnn(C)c4)cc3c(=O)c2c1,1.05 µM (active)
14,O=C1Nc2ccc(Cl)cc2C(C#CC2CC2)(C(F)(F)F)O1 (stereo unspecified),23.5 µM (active)
15,CN1CCN(CCOc2cc(OC3CCOCC3)c3c(Nc4c(Cl)ccc5c4OCO5)ncnc3c2)CC1,9.35 µM (active)
16,Cc1c[nH]c(C=C2C(=O)Nc3ccccc32)c1CCC(=O)O,20.9 µM (active)
17,O=C(NC1CCOCC1)c1ccc(-c2cc(-c3cn[nH]c3-c3ccccn3)ccn2)cc1,inactive
18,CCC(CC)[C@H](NC(C)=O)[C@@H]1[C@H](O)[C@@H](C(=O)O)C[C@@H]1N=C(N)N,inactive
19,CN(C)c1cc(NC(=O)CNC(C)(C)C)c(O)c2c1C[C@@H]1C[C@H]3[C@H](N(C)C)C(=O)C(C(N)=O)=C(O)[C@@]3(O)C(=O)C1=C2O,inactive
20,CC1(C)Cc2c(sc(NC(=S)NC(=O)c3ccccc3)c2C(=O)O)CO1,inactive
